# Measured values from PubChem BioAssay (Tox21).
# Inconclusive results are not listed. A call without a number means that no potency is given here. The source made the active and inactive calls. Unless noted, calls follow the shape of the dose curve; as a rule, active = well fitted curve in the direction sought with a large enough effect in the repeat runs; inconclusive = weak or mixed curves; inactive = no such curve, though single readings can be large; an effect the other way counts as inactive or inconclusive.
# Key:
# [1] = qHTS assay to identify small molecule phospholipidosis (PLD) inducers (AID 1259344; active = well fitted curve in the direction sought with a large enough effect; an effect the other way counts as inactive or inconclusive)
# Summary of the method: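 Cells (HepG2, 900 per well) attach for 4 h, receive LipidTOX Red and compound together, incubate 24 h at 37 C, are fixed 30 min with paraformaldehyde/Hoechst, then imaged at one site per well.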
# [2] = qHTS assay to identify small molecule HDAC inhibitors (AID 1259364); also: potency is read from the fitted curve at half-maximal effect;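 also: wild-type HCT-116 cells with endogenous class I/II HDAC activity; nearly all actives have a fitted effect of over 45% in size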
# Summary of the method: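 Screening used wild-type human colon HCT-116 cells incubated overnight, dosed with compounds for 2 hours, and assayed with a homogeneous luminogenic HDAC I/II reagent for 30 minutes at room temperature.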
# [3] = qHTS assay to identify small molecule HDAC inhibitors - cell viability counter screen (AID 1259365); also: nearly all actives have a fitted effect of over 50% in size; also: potency is read from the fitted curve at half-maximal effect
# Summary of the method: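 Cytotoxicity was gauged in wild-type HCT-116 cells after a brief 2hr treatment with DMSO-dissolved compounds at 37C and 5% CO2, using CellTiter-Glo luminescence developed for 30min at room temperature.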
# [4] = qHTS assay to identify small molecule agonists of the sonic hedgehog signaling (Shh) pathway (AID 1259368; calls by dose curve;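 also: NIH/3T3-derived 3T3Gli1-Luc cells carrying a stable Gli1-driven firefly luciferase reporter; series mostly up to about 92 µM; nearly all actives have a fitted effect of over 15% in size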)
# Summary of the method: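 Hedgehog pathway agonism scored by increased firefly luciferase luminescence in 3T3Gli1-Luc cells treated 24 hr at 37 C; detection used a 30 min room-temperature reagent incubation.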
# [5] = qHTS assay to identify small molecule antagonists of the sonic hedgehog signaling (Shh) pathway (AID 1259369; calls by dose curve; also: nearly all actives have a fitted effect of over 45% in size; also: potency is read from the fitted curve at half-maximal effect)
# Summary of the method: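 NIH/3T3 stable Gli1-Luc clone, 2,000 cells/well, 4hr settle; cpd + conditioned medium 24hr; Luc reagent 30min RT; luminescence.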
# [6] = target: Androgen receptor (Homo sapiens) (UniProt P10275); assay: qHTS assay to identify small molecule agonists of the androgen receptor (AR) signaling pathway in the presence of an antagonist (AID 1259381; calls by dose curve; also: nearly all actives have a fitted effect of over 15% in size; also: potency is read from the fitted curve at half-maximal effect)
# Androgen receptor (Homo sapiens), sequence (P10275 whole entry, looked up): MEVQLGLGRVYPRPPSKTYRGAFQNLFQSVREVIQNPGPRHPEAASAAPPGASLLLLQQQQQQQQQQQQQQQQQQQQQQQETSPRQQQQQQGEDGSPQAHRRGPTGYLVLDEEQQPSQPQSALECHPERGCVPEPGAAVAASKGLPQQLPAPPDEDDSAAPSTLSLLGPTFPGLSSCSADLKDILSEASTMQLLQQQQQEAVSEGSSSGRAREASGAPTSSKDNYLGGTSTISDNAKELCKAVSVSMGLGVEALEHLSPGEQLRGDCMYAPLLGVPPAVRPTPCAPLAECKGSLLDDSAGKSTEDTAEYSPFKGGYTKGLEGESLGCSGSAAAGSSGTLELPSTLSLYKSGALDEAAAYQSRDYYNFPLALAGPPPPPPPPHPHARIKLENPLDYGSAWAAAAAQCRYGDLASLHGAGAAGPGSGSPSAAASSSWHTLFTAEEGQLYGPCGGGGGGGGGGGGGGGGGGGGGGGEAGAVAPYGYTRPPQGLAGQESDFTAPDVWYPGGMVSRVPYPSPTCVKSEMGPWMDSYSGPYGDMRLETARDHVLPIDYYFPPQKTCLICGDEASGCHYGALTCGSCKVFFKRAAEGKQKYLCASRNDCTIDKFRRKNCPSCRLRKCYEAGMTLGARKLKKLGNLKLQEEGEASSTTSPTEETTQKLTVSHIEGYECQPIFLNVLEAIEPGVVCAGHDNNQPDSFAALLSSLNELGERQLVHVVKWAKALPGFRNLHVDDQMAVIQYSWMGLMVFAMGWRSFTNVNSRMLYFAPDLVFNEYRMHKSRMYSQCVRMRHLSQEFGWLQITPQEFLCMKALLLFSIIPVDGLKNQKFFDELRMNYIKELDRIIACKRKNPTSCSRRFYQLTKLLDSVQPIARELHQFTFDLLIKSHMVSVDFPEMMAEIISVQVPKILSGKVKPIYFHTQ
# Summary of the method: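 Luminescent ONE-Glo read, 30min at room temperature, follows 16hr compound exposure (15 concentrations) of MDA-kb2 cells at 37C, 0% CO2, with nilutamide added at 3.0uM final.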
# [7] = qHTS assay to identify small molecule antagonists of the estrogen receptor beta (ER-beta) signaling pathway - cell viability counter screen (AID 1259382); also: nearly all actives have a fitted effect of over 55% in size; also: potency is read from the fitted curve at half-maximal effect
# Summary of the method: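 Readout: luminescence, CellTiter-Glo, same wells as bla assay. System: ER-beta-UAS-bla GripTite HEK293T, 2% charcoal-stripped FBS. Exposure: compounds plus 1nM 17-beta-estradiol, 16 hr, 37C.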
# [8] = qHTS assay to identify small molecule antagonists of the androgen receptor (AR) signaling pathway using the MDA cell line in the presence of 0.5 nM R1881 - cell viability counter screen (AID 1259242); also: nearly all actives have a fitted effect of over 45% in size; also: potency is read from the fitted curve at half-maximal effect
# Summary of the method: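 Concentration-response screen of compounds for toxicity in MDA-kb2 reporter cells: 16 hr at 37C with 0.5 nM R1881, endpoint live-cell protease fluorescence measured in the reporter wells.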
# [9] = target: Androgen receptor (Homo sapiens) (UniProt P10275); assay: qHTS assay to identify small molecule antagonists of the androgen receptor (AR) signaling pathway using the MDA cell line in the presence of 0.5 nM R1881 (AID 1259243); also: nearly all actives have a fitted effect of over 50% in size; also: potency is read from the fitted curve at half-maximal effect
# Summary of the method: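 With R1881 held at 0.5 nM (final), compound effects on MMTV-luciferase expression in MDA-kb2 cells were scored by luminescence after a 16 hr, 37C incubation.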
# [10] = qHTS assay to identify small molecule agonists of the sonic hedgehog signaling (Shh) pathway - cell viability counter screen (AID 1259366); also: nearly all actives have a fitted effect of over 50% in size; also: potency is read from the fitted curve at half-maximal effect
# Summary of the method: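 Stable Gli1-Luc NIH/3T3 clone, 2,000 cells/well. Compound exposure 24hr at 37C. Read-out: CellTiter-Fluor fluorescence.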
# [11] = qHTS assay to identify small molecule antagonists of the sonic hedgehog signaling (Shh) pathway - cell viability counter screen (AID 1259367); also: potency is read from the fitted curve at half-maximal effect; nearly all actives have a fitted effect of over 55% in size
# Summary of the method: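 Cytotoxicity was assessed in parallel with Shh reporter activity by measuring live-cell protease fluorescence (CellTiter-Fluor) in NIH/3T3 cells stably carrying Gli1-Luc, treated with compound under conditioned medium stimulation for 23 hr plus 1 hr reagent incubation.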
# [12] = qHTS assay to identify small molecule agonists of the androgen receptor (AR) signaling pathway in the presence of an antagonist - cell viability counter screen (AID 1259379); also: nearly all actives have a fitted effect of over 25% in size; also: potency is read from the fitted curve at half-maximal effect
# Summary of the method: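 MDA-kb2 viability measured by CellTiter-Fluor fluorescence in the same wells as the luciferase signal; nilutamide 3.0uM final; 15-point compound titration; 16 hr at 37C.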
# [13] = qHTS assay to identify small molecule agonists of the estrogen receptor beta (ER-beta) signaling pathway - cell viability counter screen (AID 1259380); also: nearly all actives have a fitted effect of over 30% in size; also: potency is read from the fitted curve at half-maximal effect
# Summary of the method: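 Measured: luminescence from CellTiter-Glo after 30 min at room temperature, added to wells already read for the LiveBLAzer FRET reporter (2 hr substrate); ER-beta-UAS-bla HEK293T cells had 16 hr compound treatment at 37C, 5% CO2.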
# [14] = qHTS assay to identify small molecule agonists or antagonists of the thyroid stimulating hormone receptor (TSHR) signaling pathway - wild type cell line counter screen (AID 1259384; calls by dose curve)
# Summary of the method: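 Wild-type HEK293 cells were plated 18 h at 37 C/5% CO2, pin-dosed with compound plus Ro20-1724 medium, held 30 min at room temperature, then given cAMP-d2 and anti-cAMP-cryptate; fluorescence was read after 1 h. Fifteen concentrations, triplicate.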
# [15] = target: Thyrotropin receptor (Homo sapiens) (UniProt P16473); assay: qHTS assay to identify small molecule antagonists of the thyroid stimulating hormone receptor (TSHR) signaling pathway (AID 1259385; calls by dose curve; also: nearly all actives have a fitted effect of over 20% in size; also: potency is read from the fitted curve at half-maximal effect)
# Thyrotropin receptor (Homo sapiens), sequence (P16473 whole entry, looked up): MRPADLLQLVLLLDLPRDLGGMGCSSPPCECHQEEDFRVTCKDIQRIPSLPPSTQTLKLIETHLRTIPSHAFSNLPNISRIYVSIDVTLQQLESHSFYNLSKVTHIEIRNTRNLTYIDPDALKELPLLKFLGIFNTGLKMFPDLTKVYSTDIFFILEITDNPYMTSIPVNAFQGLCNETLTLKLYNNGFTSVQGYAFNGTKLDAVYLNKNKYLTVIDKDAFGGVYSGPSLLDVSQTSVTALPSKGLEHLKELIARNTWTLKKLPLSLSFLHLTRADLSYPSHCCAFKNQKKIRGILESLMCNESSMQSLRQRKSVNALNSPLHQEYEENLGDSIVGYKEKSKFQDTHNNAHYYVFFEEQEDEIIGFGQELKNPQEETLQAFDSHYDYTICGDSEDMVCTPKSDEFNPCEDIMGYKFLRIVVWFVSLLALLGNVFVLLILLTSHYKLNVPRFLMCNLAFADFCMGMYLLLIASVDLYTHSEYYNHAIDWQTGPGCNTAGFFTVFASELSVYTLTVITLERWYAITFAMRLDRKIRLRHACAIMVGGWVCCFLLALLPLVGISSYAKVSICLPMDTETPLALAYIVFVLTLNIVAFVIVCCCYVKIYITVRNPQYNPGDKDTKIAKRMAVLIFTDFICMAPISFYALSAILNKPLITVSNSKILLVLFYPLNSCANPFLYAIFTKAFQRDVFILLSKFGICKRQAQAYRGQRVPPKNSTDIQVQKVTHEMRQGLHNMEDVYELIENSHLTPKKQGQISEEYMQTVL
# Summary of the method: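 TSHR-HEK293 cells were plated and held 18 h at 37C/5% CO2, then given compound plus Ro20-1724 and stimulated with TSH at 1.5 ng/mL final. After 30 min at room temperature, cAMP was detected with cAMP-d2/anti-cAMP-cryptate (1 h) by fluorescence.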
# [16] = target: Estrogen receptor (Homo sapiens) (UniProt P03372); assay: qHTS assay to identify small molecule antagonists of the estrogen receptor alpha (ER-alpha) signaling pathway using the BG1 cell line in the presence of 0.1 nM 17-beta-estradiol (AID 1259244); also: nearly all actives have a fitted effect of over 50% in size; also: potency is read from the fitted curve at half-maximal effect
# Estrogen receptor (Homo sapiens), sequence (P03372 whole entry, looked up): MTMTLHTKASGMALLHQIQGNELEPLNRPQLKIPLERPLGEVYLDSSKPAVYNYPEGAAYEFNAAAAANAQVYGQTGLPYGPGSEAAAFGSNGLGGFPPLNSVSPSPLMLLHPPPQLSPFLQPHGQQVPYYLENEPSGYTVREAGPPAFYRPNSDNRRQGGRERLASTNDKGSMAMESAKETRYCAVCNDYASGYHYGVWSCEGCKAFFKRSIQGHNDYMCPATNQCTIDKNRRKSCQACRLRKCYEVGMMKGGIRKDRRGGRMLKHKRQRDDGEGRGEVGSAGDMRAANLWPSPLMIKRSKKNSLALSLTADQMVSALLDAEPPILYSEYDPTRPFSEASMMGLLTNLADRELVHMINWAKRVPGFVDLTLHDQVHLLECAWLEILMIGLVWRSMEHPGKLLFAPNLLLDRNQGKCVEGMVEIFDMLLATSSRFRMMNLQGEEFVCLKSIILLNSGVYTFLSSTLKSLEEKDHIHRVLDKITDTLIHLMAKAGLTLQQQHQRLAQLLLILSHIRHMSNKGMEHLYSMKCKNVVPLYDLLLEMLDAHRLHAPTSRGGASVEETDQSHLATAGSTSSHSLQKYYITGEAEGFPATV
# Summary of the method: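 Compounds were tested against 0.1 nM (final) 17beta-estradiol in VM7Luc4E2 cells, which express full-length ER-alpha and an ERE-luciferase reporter; luminescence was recorded following 22 h exposure.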
# [17] = target: Estrogen receptor (Homo sapiens) (UniProt P03372); assay: qHTS assay to identify small molecule agonists of the estrogen receptor alpha (ER-alpha) signaling pathway in the presence of an antagonist (AID 1259383; calls by dose curve; also: top concentration of the series differs between compounds; nearly all actives have a fitted effect of over 15% in size)
# Summary of the method: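 Quantitative HTS confirmation: compounds titrated at 15 concentrations onto estrogen-deprived VM7Luc4E2 cells carrying a four-ERE luciferase construct, with ICI-182,780 present at 10.0nM final. Signal is luminescence after 22hr exposure.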
# [18] = target: Estrogen receptor beta (Homo sapiens) (UniProt Q92731); assay: qHTS assay to identify small molecule antagonists of the estrogen receptor beta (ER-beta) signaling pathway (AID 1259378; active = well fitted inhibition curve with a large enough effect in the signal ratio in the repeat runs, not every such curve was filed as active; the % refers to the signal ratio; also: potency is read from the fitted curve at half-maximal effect)
# Estrogen receptor beta (Homo sapiens), sequence (Q92731 whole entry, looked up): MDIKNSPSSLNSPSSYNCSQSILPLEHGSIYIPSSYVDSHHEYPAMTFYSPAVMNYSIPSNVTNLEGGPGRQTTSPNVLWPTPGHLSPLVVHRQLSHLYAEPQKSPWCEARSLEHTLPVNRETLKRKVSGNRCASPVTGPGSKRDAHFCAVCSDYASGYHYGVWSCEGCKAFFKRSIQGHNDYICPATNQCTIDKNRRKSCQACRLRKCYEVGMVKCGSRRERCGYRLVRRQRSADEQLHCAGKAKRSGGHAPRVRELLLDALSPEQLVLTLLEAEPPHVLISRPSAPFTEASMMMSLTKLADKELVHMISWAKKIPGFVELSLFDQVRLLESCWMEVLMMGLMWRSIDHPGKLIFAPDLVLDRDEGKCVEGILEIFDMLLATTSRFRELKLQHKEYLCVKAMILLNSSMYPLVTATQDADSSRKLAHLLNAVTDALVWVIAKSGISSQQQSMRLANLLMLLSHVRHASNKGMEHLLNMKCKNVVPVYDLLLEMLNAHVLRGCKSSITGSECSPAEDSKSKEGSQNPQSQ
# Summary of the method: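 ER-beta-UAS-bla HEK293T (GripTite) cells in 2% charcoal-stripped FBS medium were preincubated 6 hr at 37C, dosed with compound, then stimulated with 1 nM E2 (final) for 16 hr; beta-lactamase reporter read by B/G FRET fluorescence after 2 hr substrate loading.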
Structure (SMILES),Potency [1],Potency [2],Potency [3],Potency [4],Potency [5],Potency [6],Potency [7],Potency [8],Potency [9],Potency [10],Potency [11],Potency [12],Potency [13],outcome [14],Potency [15],Potency [16],Potency [17],Potency [18]
OCCN(CCO)c1nc(N2CCCCC2)c2nc(N(CCO)CCO)nc(N3CCCCC3)c2n1,inactive,inactive,inactive,inactive,2.11 µM (active),inactive,inactive,,,,,,,,,,,
O=C(OCC1CO1)C1CCCCC1C(=O)OCC1CO1 (stereo not drawn),,inactive,inactive,inactive,,inactive,inactive,inactive,inactive,13.7 µM (active),13.7 µM (active),inactive,inactive,inactive,inactive,,,
Cc1cc(O)c(C(C)(C)C)cc1Sc1cc(C(C)(C)C)c(O)cc1C,,inactive,61 µM (active),inactive,9.67 µM (active),inactive,24.3 µM (active),43.2 µM (active),24.3 µM (active),19.3 µM (active),19.3 µM (active),30.6 µM (active),19.3 µM (active),inactive,,30.6 µM (active),inactive,
Cc1cc(=O)oc2cc(N(C)C)ccc12,,inactive,inactive,inactive,inactive,,,,,,,,,inactive,inactive,,,
CCCCCCCCNC(C)C(O)c1ccc(SC(C)C)cc1 (stereo not drawn),inactive,inactive,,inactive,18.8 µM (active),inactive,13.3 µM (active),23.7 µM (active),23.7 µM (active),16.8 µM (active),,23.7 µM (active),11.9 µM (active),inactive,,29.8 µM (active),inactive,
CC1=C(/C=C/C(C)=C/C=C/C(C)=C/C=O)C(C)(C)CCC1,,inactive,,inactive,15.3 µM (active),,30.5 µM (active),60.8 µM (active),,30.5 µM (active),,,24.2 µM (active),inactive,,,,
NC(=O)N1C(=O)C(C(=O)c2cc(Cl)cs2)c2cc(F)c(Cl)cc21 (stereo not drawn),,inactive,inactive,inactive,6.86 µM (active),inactive,30.6 µM (active),,inactive,27.3 µM (active),27.3 µM (active),7.7 µM (active),30.6 µM (active),inactive,inactive,,inactive,17.2 µM (active)
N=C1N=C(N)c2cc3ccccc3cc21,inactive,inactive,inactive,inactive,0.969 µM (active),,38.6 µM (active),,,27.3 µM (active),24.3 µM (active),,21.7 µM (active),,,,inactive,
Nc1ccc2c3c(cccc13)-c1ccccc1-2,,inactive,inactive,inactive,inactive,49.1 µM (active),49.1 µM (active),,inactive,,,,49.1 µM (active),inactive,inactive,inactive,,
CCCCCCCCCCCC(=O)NCCCN(C)C,,inactive,inactive,inactive,19.3 µM (active),inactive,54.5 µM (active),,68.6 µM (active),,,,54.5 µM (active),inactive,61.1 µM (active),inactive,inactive,
O=C(O)c1cc(O)c2c(c1)C(=O)c1cccc(O)c1C2=O,,14.1 µM (active),inactive,inactive,,,inactive,inactive,,inactive,,,inactive,inactive,inactive,inactive,inactive,
CCCCCCCCCOC(=O)c1ccc(O)cc1,,inactive,,inactive,inactive,inactive,53.7 µM (active),inactive,42.7 µM (active),60.3 µM (active),,,53.7 µM (active),inactive,,,,
CC(C)(C)CC(C)(C)c1ccc(O)c(Cc2ccc(Cl)cc2Cl)c1,inactive,inactive,,inactive,,inactive,29.8 µM (active),,29.8 µM (active),,,,11.9 µM (active),inactive,inactive,33.5 µM (active),inactive,
CC[C@@]1(O)C(=O)OCc2c1cc1n(c2=O)Cc2cc3c(CN(C)C)c(O)ccc3nc2-1,inactive,inactive,inactive,inactive,1.33 µM (active),,inactive,,,,,,inactive,inactive,inactive,1.88 µM (active),,
